Pf growth 48h = Primary qHTS for delayed death inhibitors of the malarial parasite plastid, 48 hour incubation. AID 504832, 2011. 310,000 compounds, 5.9% hits. Potency, µM (doses to about 28.7 µM), actives largely listed as inhibitors. P. falciparum luciferase growth in erythrocytes, 48 h
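In quantitative HTS format, infected erythrocytes bearing luciferase-reporter parasites were treated for a single generation at 37 C. Luminescence after adding detection reagent served as the growth measure.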
HCMV inh = qHTS Assay for inhibitors of the human cytomegalovirus (HCMV); AID 1259415, 2018; HFF cells, HCMV-luciferase reporter, 72 h; active compounds read low; 410,000 compounds, 4.5% hits; activity change, negative = inhibition, % at 57.5 µM; in the data active = activity change below about -60%; inconclusive = no clear call, values can overlap the other calls; inactive = above about -39%
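After 16 h attachment at 37C, HFF cells received test compound and HCMV-luciferase (1 PFU/cell); reporter luminescence read 72 h later, data normalized against buffer-only and known inhibitor Salinomycin.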
Pf growth 96h = Primary qHTS for delayed death inhibitors of the malarial parasite plastid, 96 hour incubation; P. falciparum luciferase reporter growth, 96 h; Potency, µM (series often up to 28.7 µM), usual class: inhibitors; 320,000 compounds, 6.9% hits
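Compounds incubated with erythrocytes infected by luciferase-expressing P. falciparum (2% hematocrit, 0.05% parasitemia final) for 96 hours, 37 C in 5% CO2. Growth inhibition scored as decreased luciferase luminescence.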
Sm TGR block = qHTS Assay for the Inhibitors of Schistosoma Mansoni Peroxiredoxins | Schistosoma mansoni thioredoxin glutathione reductase (TGR), Q962Y6 | purified TGR, DTNB reduction, TNB absorbance 405 nm | Potency, µM (highest dose often 114 µM), most hits filed as inhibitors | 360,000 compounds, 3% hits | AID 485364, 2010; also: nearly all actives have a fitted effect of over 60% in size
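Kinetic colorimetric format: TGR-catalysed, NADPH-driven DTNB reduction monitored via TNB absorbance. Enzyme dispensed at 20 nM; compound exposure 15 min at room temperature before reaction start.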
FBPA Giardia inh = qHTS Assay for Inhibitors of Fructose-1,6-bisphosphate Aldolase from Giardia Lamblia; A8B2U2; purified Giardia FBPA; Potency, µM (titrated, usually from 59.6 µM), most hits filed as inhibitors; 290,000 compounds, 0.71% hits; also: nearly all actives have a fitted effect of over 55% in size
Target sequence (A8B2U2 whole entry, looked up): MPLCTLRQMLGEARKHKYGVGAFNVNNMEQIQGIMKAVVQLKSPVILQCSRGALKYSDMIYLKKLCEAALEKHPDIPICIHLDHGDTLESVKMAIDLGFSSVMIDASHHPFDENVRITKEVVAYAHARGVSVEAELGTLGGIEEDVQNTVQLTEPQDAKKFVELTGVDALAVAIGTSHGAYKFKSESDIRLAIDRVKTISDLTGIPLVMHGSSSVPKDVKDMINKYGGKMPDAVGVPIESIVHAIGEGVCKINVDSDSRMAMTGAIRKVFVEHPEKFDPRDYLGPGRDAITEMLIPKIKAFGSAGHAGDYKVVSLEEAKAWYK
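Giardia FBPA (40 nM reagent) was preincubated 10 min at RT with compound (up to 57.5 uM final), then substrate plus GAPDH/TPI/NAD/arsenate coupling system with diaphorase/resazurin was added; resorufin fluorescence (525/598 nm) was read after 20 min.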
Hits are given with their value; 0 = inactive; ? = inconclusive; - = not tested or not shown; [ ] = remark or other dose. A selection: hits, their analogues and other compounds. The true share with any hit is near 14%. Unless noted, calls follow the shape of the dose curve; as a rule, active = well fitted curve in the direction sought with a large enough effect; inconclusive = small, poorly fitted or top-dose-only effect, or another doubt; inactive = no such curve, though single readings can be large; an effect the other way counts as inactive or inconclusive.

SMILES	Pf growth 48h	HCMV inh	Pf growth 96h	Sm TGR block	FBPA Giardia inh
C=CCn1c(SCc2cc(=O)n3ccsc3n2)nc2scc(C3CC3)c2c1=O	?	0	4.15µM	0	0
CC(C)C[C@H](NC(=O)OC(C)(C)C)C(=O)N[C@@H](CO)[C@H](O)[C@@H]1C[C@@H]1C(=O)NC1CCCCC1	0	?	?	0	0
COc1ccc(S(=O)(=O)N2CCC(C(=O)NC3CC3)CC2)cc1	9.3µM	0	0	0	0
COC(=O)c1ccc(C(NC(=O)OCc2ccccc2)/C(=C/[C@@H](C)C(=O)N(C)Cc2ccccc2)c2cccnc2)cc1 (stereo not given in full)	-	-	-	-	0
O=C1CC2OCC=C3CN4CCC56c7cc([N+](=O)[O-])ccc7N1C5C2C3CC46 (stereo not given)	?	-88	0	0	0
CC1=Nc2cc(C(=O)N3CCCC3)ccc2Sc2ccc(C)cc21	9.3µM	0	?	0	0
Cc1ccc(OC(=O)c2ccc(Cl)c([N+](=O)[O-])c2)cn1	0	0	?	50.1µM	0
Cc1c(Nc2ccc3nonc3c2[N+](=O)[O-])c(=O)n(-c2ccccc2)n1C	0	0	0.66µM	0	0
Cc1ccnc2nc(C(=O)OCC(=O)N(Cc3ccccc3)C(C)C)nn12	-	0	-	-	-
O=C(CN1CCN(c2cccc(C(F)(F)F)c2)CC1)N(C1CCCC1)C1CCS(=O)(=O)C1 (stereo not given)	15µM	0	8.3µM	0	-
CCSC(=Nc1ccccc1)Nc1ccccc1	0	?	0	0	0
Cn1c(=O)n(C)c2cc(/C=N/n3cnnc3)ccc21	0	0	5.9µM	0	0
CCCCN(CCCNC(=O)CN1C(=O)COc2ccc(S(=O)(=O)N3CCC(C)CC3)cc21)Cc1ccccc1	?	0	?	0	0
COc1cc(CN2CCNC(=O)C2CC(=O)O)cc(OC)c1 (stereo not given)	0	0	0	0	0
CCN1CCN(c2ccc(S(=O)(=O)N3CCCCC3)cc2NC(=O)c2cc3ccccc3o2)CC1	4.1µM	0	2.1µM	0	-
COc1ccc(-c2nn(-c3ccccc3)cc2C(=O)OCC(=O)c2ccc(C)c([N+](=O)[O-])c2)cc1	10.4µM	?	?	0	0
CC(C)(C)OC(=O)[C@H](Cc1ccccc1)NC(=O)c1nc[nH]c1C(=O)N[C@@H](Cc1ccccc1)C(=O)OC(C)(C)C	11.7µM	-68.2	?	0	0
CCOC(=O)NC1(NCc2ccccc2)Oc2ccccc2O1	?	0	?	32µM	0
O=C(O)c1cnn(-c2ccccc2)c1-c1ccncc1	0[0.00184 µM]	0	0	0	0
O=S(=O)(c1ccccc1C(F)(F)F)N1CCN(CC(O)COc2ccccc2F)CC1 (stereo not given)	0	0	?	0	?
COc1ccc(N2CCN(C(=O)CCS(=O)(=O)c3ccc4c(c3)NC(=O)C(C)S4)CC2)cc1 (stereo not given)	?	?	9.3µM	0	0
O=C(/C=C/c1ccccc1)Oc1cccc2cccnc12	4.7µM	0	3.7µM	0	0
O=C(NCCc1ccc(Cl)cc1)C1CCN(S(=O)(=O)c2ccc(-n3cnnn3)cc2)CC1	?	?	?	0	0
CCO[C@@H](Cc1ccc(OCCc2ccc(OS(C)(=O)=O)cc2)cc1)C(=O)O	-	0	-	-	-
Cc1ccc(-c2noc(CCCC(=O)NC3CCCCC3)n2)cc1	0	-77	0	0	0
SMILES	Pf growth 48h	HCMV inh	Pf growth 96h	Sm TGR block	FBPA Giardia inh
CC[C@]1(c2ccccc2)C(=O)N(C(=O)OC)N1C(=O)OC	0	0	0	2.24µM	0
CCC(C(=O)Nc1cc(C(F)(F)F)ccc1Cl)n1nc(C)c2sc3ccccc3c2c1=O (stereo not given)	-	0	-	0	-
N#CCC(=O)Nc1ccc(C(=O)OCC(=O)NCc2ccc3c(c2)OCO3)cc1	8.3µM	0	?	0	-
CCOC(=O)C1CCCN(Cc2c(F)cccc2Cl)C1 (stereo not given)	0	-75	-	0	?
COCC1CCN(C(=O)CC2C(=O)NCCN2Cc2cccc(Oc3ccccc3)c2)CC1 (stereo not given)	14.7µM	0	0	?	-
COc1ccc(OC)c(NC(=O)CN2C(=O)CC(c3ccco3)Sc3ccccc32)c1 (stereo not given)	-	0	-	0	-
Cc1ccc(CN(C)C(=O)C2CCCN2C(=O)c2cccs2)o1 (stereo not given)	0	0	0	7.9µM	0
Cc1sc(NC(=O)c2ccccc2)c(C(=O)c2ccccc2)c1C	0	0	11.7µM	0	0
CC(=O)c1sc(NC(=O)C(C)Oc2ccc3c(C)cc(=O)oc3c2)nc1C (stereo not given)	0	0	0	0	-
O=C1c2ccccc2NC(c2cccc(O)c2)N1c1ccccc1 (stereo not given)	0	0	0	0	0
C[C@@H]1CN([C@@H](C)CO)C(=O)c2cc(Br)cnc2O[C@H]1CN(C)C(=O)CN1CCOCC1	-	0	-	-	-
COC(=O)[C@@]12C[C@@H](CC(=O)NCC3CCCCC3)C(=O)N(Cc3cccc4ccccc34)C1=CCC(C)(C)C2	-	0	-	-	-
O=c1c(CN2CCN(c3ccccn3)CC2)coc2ccccc12	0	?	0	?	0
COc1cccc(CNC(=O)c2cc(S(=O)(=O)N3CCOCC3)cn2C)c1	0	0	?	0	0
CCOC(=O)c1c(C)n(CCN2CCN(C)CC2)c2ccc(OC)cc12	?	-	3.7µM	0	0
CC[C@]1(c2cccc(C)c2)C(=O)N(C(=O)OC)N1C(=O)OC	0	0	0	1.78µM	0
CCc1ccc(C(=O)NC2=NC(c3ccccc3F)CC(=O)N2)cc1 (stereo not given)	-	0	-	0	-
Cc1cc(OCCCCNC(C)C)cc(C(C)C)c1	?	0	6.6µM	0	0
CCc1ccc(NC(=O)C(Cc2ccccc2)NS(=O)(=O)c2ccc3c(c2)CCN3C(C)=O)cc1 (stereo not given)	-	0	-	0	-
COc1ccc(CNC(=O)CN2N=C(c3ccc(Cl)cc3)CCC2=O)cc1	-	0	-	0	-
COC(=O)CN1C(=O)N/C(=C/c2ccc(C)o2)C1=O	0	0	10.4µM	28.2µM	?
COC(=O)N/N=C/c1cc(N=Nc2ccccc2)ccc1O	?	0	?	0	0
N#Cc1c(Nc2ccccc2Cl)s[nH]c1=O	?	-87	0	0	0
CCC1=C[C@@H]2CN(C1)Cc1c([nH]c3ccccc13)[C@@](C(=O)OC)(c1cc3c(cc1OC)N(C)[C@@H]1[C@@](O)(C(=O)OC)[C@H](OC(C)=O)[C@]4(CC)C=CCN5CC[C@]31[C@@H]54)C2	0.48µM	-	0.85µM	-	-
Cc1ccc(Oc2nc3c(c(=O)n(Cc4ccccc4Cl)c(=O)n3C)n2C)cc1C	-	0	-	0	-
SMILES	Pf growth 48h	HCMV inh	Pf growth 96h	Sm TGR block	FBPA Giardia inh
Cc1ccc(-c2nn(CC(=O)NCc3cc(-c4nn(C)c(=O)c5ccccc45)ccc3C)c(=O)c3ccccc23)cc1	0	-95	-	0	0
COCCCN=C(c1ccco1)n1c(=S)nc(-c2ccco2)n(CCCOC)c1=S	0	0	0	20µM	?
COc1ccc(C(=O)Oc2ccc(F)cc2C(=O)/C=C/c2ccc(OC)c(OC)c2)cc1	0	?	0	0	0
CCCS(=O)(=O)c1nc(S(=O)(=O)c2ccc(C)cc2)c(N2CCN(CCO)CC2)s1	0	?	?	?	-
CCC(=O)N1CCC1(C)C(=O)Nc1ccc2c(c1)OCO2 (stereo not given)	-	0	-	-	-
CCCN1CCC(=O)N([C@H](CSc2ccc(Br)cc2)Cc2ccccc2)CC1	?	0	1.85µM	0	0
